# SARS PLP yeast: blocks SARS-CoV papain-like protease in a yeast assay; S. cerevisiae expressing SARS-CoV PLpro, growth rescue; Potency, µM (top dose mostly 32.9 µM), inactives show at the highest dose activity, positive = growth rescue, actives largely listed as activators; 330,000 compounds, 0.19% hits; calls by dose curve; note: potency is the fitted concentration of half-maximal effect; 0% is about no effect; nearly all actives have a fitted effect of over 55% in size
# CHX counter: counter-screen hit for Shiga toxin inhibitors, cycloheximide; max response, %; AID 2314; cell reporter, cycloheximide protein synthesis inhibition counterscreen; 300,000 compounds, 12% hits; in the data active = max response mostly above about 13%, no sharp cut-off; inactive = mostly below about 14%; note: read at 38.3 µM for the half of the compounds with a filed dose; 0% is about no effect
# Pf growth 48h: P. falciparum growth inhibition at 48 hours (one generation). 310,000 compounds, 5.9% hits. Potency, µM (series often up to 28.7 µM), without a hit: at the highest dose activity change, negative = inhibition, hits mostly inhibitors. P. falciparum luciferase growth in erythrocytes, 48 h. AID 504832; note: potency is the fitted concentration of half-maximal effect; % is set by controls: 0 for no effect and ±100 for the full control effect
#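 Parasite viability was followed by luminescence of a genomically integrated firefly luciferase. Cultures held 0.1% parasitemia at 2% hematocrit (final), incubated under 5% CO2 at 37 C.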
# Shiga inhibitor: blocks Shiga toxin action in Vero cells. Vero cells, Shiga toxin protein synthesis inhibition reporter. 290,000 compounds, 9.2% hits. inhibition, % at 38.7 µM; in the data active = inhibition mostly above about 28%, no sharp cut-off; inactive = mostly below about 43%; note: 0% is about no effect
# Pf growth 96h: P. falciparum growth inhibition at 96 hours | P. falciparum luciferase reporter growth, 96 h | Potency, µM (titrated, usually from 28.7 µM), without a hit: at the top dose activity change, negative = inhibition, most hits filed as inhibitors | 320,000 compounds, 6.9% hits | AID 504834; note: potency is the fitted concentration of half-maximal effect; % is set by controls: 0 for no effect and ±100 for the full control effect
#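 Cell-based qHTS: luciferase-tagged P. falciparum in erythrocytes (2% hematocrit, 0.05% parasitemia final) incubated with compounds for 96 hours, 37 C, 5% CO2; luciferase detection reagent then added and luminescence measured.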
# AMA1-RON2 inh: disrupts binding of P. falciparum AMA1 to RON2; 360,000 compounds, 0.2% hits; Potency, µM (top dose mostly 58.2 µM), inactives show at the top dose activity change, negative = inhibition, hits mostly inhibitors; AlphaScreen AMA1-biotinylated RON2 peptide binding; AID 720542;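 note: potency is the fitted concentration of half-maximal effect; 0% = vehicle wells and -100% = peptide control; nearly all actives have a fitted effect of over 45% in size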
#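 AMA1 (3D7) with his tag at 25 nM final met compounds first, then biotinylated RON2 peptide at 25 nM; detection used donor plus acceptor beads, 10 µg/mL apiece, read by AlphaScreen after 30 min at room temperature.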
# Numbers without * were called inactive; ? = inconclusive; nt = not tested or not shown; [ ] = remark or other dose. Rows were chosen to be rich in hits. Some 19% of all compounds tested hit in one or more screens of this group. Unless noted, calls come from the whole dose curve; as a rule, active = well fitted curve in the direction sought with a large enough effect; inconclusive = small, poorly fitted or top-dose-only effect, or another doubt; inactive = no such curve, though single readings can be large; an effect the other way counts as inactive or inconclusive.
SMILES,SARS PLP yeast,CHX counter,Pf growth 48h,Shiga inhibitor,Pf growth 96h,AMA1-RON2 inh
Cc1cccc(N2CCN(C(=O)c3cc(S(=O)(=O)N4CCOCC4)cn3C)CC2)c1C,-3%,-2,?,3,?,-12%
C[C@@]12C(=O)N(c3cccc(F)c3)C(=O)N1[C@H](c1ccc(Cl)cc1)[C@@H]1C(=O)N(C3CCCCC3)C(=O)[C@@H]12,-2%,nt,12µM*,nt,-7%,22%
O=c1c(Cl)c(N/N=C/c2ccc(Br)cc2)cnn1-c1ccccc1,-15%,-2,nt,-8,-14%,-3%
CSc1ccccc1C(=O)NCCSc1ccccc1,-5%,29*,19%,27,nt,5%
O=[N+]([O-])c1ccc(C(O)CSC(=S)N2CCCCC2)cc1 (stereo unspecified),-2%,46*,135%,83*,172%,-6%
O=C(CNC(=O)c1ccccc1)NCc1ccc(Cl)cc1,1%,1,5%,-9,46%,10%
N/C(=N\N=Cc1ccc2c(c1)OCO2)NN=Cc1ccc2c(c1)OCO2,nt,nt,nt,nt,nt,23%
O=C1C(Cc2cccc([N+](=O)[O-])c2)SC(=Nc2ccccc2)N1c1ccccc1 (stereo unspecified),26%,-1,8.3µM*,-12,7.4µM*,?
O=C(Nc1ccc2nc(C3CC3)n(Cc3ccc(F)cc3)c(=O)c2c1)c1ccco1,-4%,20,1.9µM*,46,nt,?
COc1ccccc1Nc1nc2ccccc2[nH]1,-2%,29*,?,91*,?,1%
COC(=O)C1CCN(C(=O)CN2C(=O)NC3(CCC(C)CC3)C2=O)CC1 (stereo unspecified),5%,nt,nt,nt,nt,24%
O=C(Nc1cccc(-n2cnnn2)c1)c1cccs1,13%,1,-8%,-6,?,10%
COc1cc(/C=C2\CC/C(=C\c3ccc(OCCO)c(OC)c3)C2=O)ccc1OCCO,0%,-3,?,-13,-1%,-5%
Cc1ccc(S(=O)(=O)N2CCC(=O)N(C(COCc3cccc(Cl)c3)C(C)C)CC2)cc1 (stereo unspecified),-9%,-4,15µM*,-19,10µM*,-6%
Cc1cc(=O)oc2cc(OC(C)C(=O)NC3(C#N)CCCCC3)ccc12 (stereo unspecified),-2%,nt,8%,nt,15%,-5%
Cc1cccc(C)c1OCc1nnc(SCC(=O)Nc2nccs2)o1,-11%,1,nt,-28,1%,57%
CCOc1ccc(C(C)NC(=S)NCc2ccc(F)cc2)cc1 (stereo unspecified),?,-3,?,14,-19%,3%
CN(C)S(=O)(=O)Nc1ccc(Oc2ccccc2)cc1,-2%,-1,11%,-25,nt,-2%
Cc1cccc(OCCSc2nc3ccccc3n2CCC(=O)O)c1,2%,4,-15%,-4,?,-3%
COc1cccc(C(=O)N2CCN(C(=O)c3ccc(-c4ccccc4)cc3)CC2)c1OC,-1%,-3,?,-5,89%,-5%
O=C1NC[C@@H](CCCCN2CCN(CCc3ccc(O)cc3)C(=O)C2=O)N(CCc2ccc(O)cc2)C1=O,nt,nt,nt,nt,nt,-5%
COc1ccccc1Nc1c2ccccc2nc2ccccc12,-1%,-2,7.4µM*,-3,2.3µM*,-3%
CCOc1ccccc1-n1c(N)c(C(N)=O)sc1=S,0%,8,28%,-7,1.7µM*,19%
O=C(O)[C@H](Cc1c[nH]c2ccccc12)N1C(=O)C2=CCCC=C2C1=O,nt,-3,nt,4,nt,nt
Cc1cccc2sc(NC(=O)C3CCN(C(=O)c4ccco4)CC3)nc12,-3%,38*,-20%,40,15µM*,13%
SMILES,SARS PLP yeast,CHX counter,Pf growth 48h,Shiga inhibitor,Pf growth 96h,AMA1-RON2 inh
Oc1[nH]c2ccccc2c1N=Nc1ccccc1,1%,44*,113%,104*,165%,-3%
CCOc1ccc(CCNC(=O)COC(=O)c2nc(Cl)ccc2Cl)cc1OCC,0%,nt,?,nt,?,-8%
O=C(CSc1nc2ncccc2[nH]1)c1cccc([N+](=O)[O-])c1,-1%,19*,?,15,?,8%[11.6 µM]
CCOC(=O)c1sc(NC(=O)CN2C(=O)NC3(CC(C)CC(C)(C)C3)C2=O)cc1C (stereo unspecified),0%,nt,2.6µM*,nt,3.7µM*,-1%
COC1CCN(C(=O)C2CCC(=O)N(CCc3cccc(F)c3)C2)CC1 (stereo unspecified),-1%,28*,11%,23,0%,-11%
Cc1ccc(Cn2nnc3c(=O)[nH]c(C4CCN(S(=O)(=O)c5cc(C)ccc5C)CC4)nc32)cc1,7%,-2,5.2µM*,-12,nt,0%
